# Cruzain inh Det: cruzain (T. cruzi) inhibition with detergent; purified cruzain, Z-FR-AMC fluorescence, 0.01% Triton; AID 1478; P25779; 200,000 compounds, 0.43% hits; Potency, µM, for inactives: max response, negative = inhibition, hits mostly inhibitors;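 note: plate controls were neutral wells for no effect and buffer without enzyme for full effect; nearly all actives have a fitted effect of over 40% in size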
# Target sequence (P25779 123-467 limits assumed): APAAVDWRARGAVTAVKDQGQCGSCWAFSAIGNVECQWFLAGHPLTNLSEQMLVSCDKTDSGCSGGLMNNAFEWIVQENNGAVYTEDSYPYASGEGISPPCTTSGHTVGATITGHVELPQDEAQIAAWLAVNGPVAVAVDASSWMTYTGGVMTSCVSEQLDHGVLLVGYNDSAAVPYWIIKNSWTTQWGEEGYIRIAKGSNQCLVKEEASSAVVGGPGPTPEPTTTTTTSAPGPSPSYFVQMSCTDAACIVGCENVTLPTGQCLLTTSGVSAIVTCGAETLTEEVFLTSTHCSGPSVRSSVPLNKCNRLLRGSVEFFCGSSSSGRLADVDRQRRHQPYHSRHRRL
#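 Compounds were screened in titration against cruzain (1.5 nM) with 0.01% Triton X-100 to counter colloidal aggregation. Activity was the AMC fluorescence increase over 60 s after adding 2 uM Z-FR-AMC at pH 5.5.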
# Cruzain noTriton: cruzain (T. cruzi) inhibition without detergent. purified cruzain, Z-FR-AMC fluorescence, no detergent. P25779. Potency, µM, without a hit: max response, negative = inhibition, most hits filed as inhibitors. 200,000 compounds, 2.3% hits;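 note: plate controls were enzyme without inhibitor for no effect and buffer without enzyme for full effect; nearly all actives have a fitted effect of over 40% in size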
#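 Detergent-free condition (0.00005% Triton X-100) in acetate buffer pH 5.5 with DTT. 1.5 nM enzyme and compound were pre-mixed 15 min, then 2 uM Z-FR-AMC substrate added; reaction progress from fluorescence change between first and third reads (60 s).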
# * = called active by the depositor; ? = inconclusive. Rows were chosen to be rich in hits. Some 2.4% of all compounds tested hit in one or more screens of this group. Calls come from the whole dose curve; as a rule, active = well fitted curve in the direction sought with a large enough effect; inconclusive = small, poorly fitted or top-dose-only effect, or another doubt; inactive = no such curve, though single readings can be large; an effect the other way counts as inactive or inconclusive. Potency is the fitted concentration of half-maximal effect.
SMILES,Cruzain inh Det,Cruzain noTriton
O=C(O)c1cccc(CSc2nc(-c3ccc(Cl)cc3)cc(C(F)(F)F)n2)c1,28.2µM*,-28.4%
Cc1ccc(NC(=O)/C(=C/c2ccncc2)NC(=O)c2ccccc2)cc1,-4.1%,-8.0%
COc1ccccc1NC(=O)C1=C(C)Nc2c(C(=O)Nc3ccc(F)cc3)cnn2C1c1cccc([N+](=O)[O-])c1 (stereo not drawn),-3.5%,?
Cc1ccc(C)n1NC(=O)c1ccc(Cl)cc1,1.2%,-3.9%
O=[N+]([O-])c1ccc(N2N=C(c3ccco3)CC2c2ccccc2)cc1 (stereo not drawn),-6.9%,12.6µM*
Cc1ccc(NC(=O)CSc2nc(=O)n(Cc3cccnc3)c3c2CCC3)cc1F,-3.4%,11.3%
CCn1c(CCCNC(=O)c2cccs2)nc2ccccc21,3.2%,5.1%
COc1cc2c(cc1NC(=S)Nc1cccc(C)c1)oc1ccccc12,-2.7%,31.6µM*
COc1ccc(Cl)cc1NC(=O)c1ncn(-c2ccccc2)n1,-6.7%,0.6%
CCCSC1=NC2(CCN(C(=O)NC3CCCCC3)CC2)N=C1c1ccc(Cl)cc1,0.1%,-1.1%
O=C(Nc1cccc(C(F)(F)F)c1)c1ccc2nc(-c3ccco3)c(-c3ccco3)nc2c1,14.1µM*,?
CCOc1ccc(N2C(=O)N(Cc3ccc(C)cc3C)c3ccccc3S2(=O)=O)cc1,0.1%,25.1µM*
Cc1ccc(C)c(CN2C(=O)CSc3ccc(C(=O)NCc4ccc(F)cc4)cc32)c1,-0.7%,-1.3%
O=C(NCc1ccc(F)cc1)C1CCN(S(=O)(=O)c2ccc3c(c2)CCCN3C(=O)C2CCC2)CC1,-2.4%,16.8%
O=C(c1ccc2c(c1)N(Cc1ccc(F)cc1)C(=O)c1ccccc1S2=O)N1CCC(Cc2ccccc2)CC1 (stereo not drawn),-1.2%,-20.9%
Cc1cc(NC(=O)c2cccnc2)cc(-c2nc3cc(Cl)ccc3o2)c1O,1.7%,-10.3%
COc1cccc(CNC(=O)Cc2c(C(=O)O)c(C)cn2C)c1,2.9%,0.4%
CCOC(=O)c1c(C)[nH]c(C(=O)COC(=O)CNC(=O)c2ccccc2Cl)c1C,11.2µM*,12.6µM*
COc1ccc2oc(=N)c(C(=O)Nc3ccccc3)cc2c1,3.9%,5.4%
CCOC(=O)COc1ccc(/C=C(\C#N)c2nc3ccc(C)cc3[nH]2)cc1OC,-2.8%,?
CCc1cc2c(=O)[nH]c(Cc3ccc(Cl)cc3)nc2s1,5.1%,-9.6%
CCOc1ccc(-c2nc(SCC(=O)c3ccccc3)n[nH]2)cc1,-4.6%,?
CC(Nc1oc(-c2ccc(COc3ccccc3)o2)nc1C#N)c1ccccc1 (stereo not drawn),-2.7%,20µM*
O=[N+]([O-])c1ccc(S(=O)(=O)N2CCn3cccc3C2c2ccc(Br)cc2)cc1 (stereo not drawn),-2.9%,?
CCN(CC)S(=O)(=O)c1ccc(Cl)c(NC(=O)c2cc(Cl)ccc2Cl)c1,-5.2%,-17.8%
SMILES,Cruzain inh Det,Cruzain noTriton
CC(C)CC(C(=O)OCC(=O)Nc1cccc(Cl)c1)N1C(=O)C2CC=CCC2C1=O (stereo not drawn),14.1µM*,-19.2%
COc1cc2c(cc1NC(=O)COc1ccc(Cl)cc1)oc1ccccc12,-1.7%,-0.6%
CCN(CC)c1ccc(NC(=O)C2CCN(c3nnc(-n4cccc4)s3)CC2)c(C)c1,-4.3%,10.0%
CCOC(=O)c1ccc(S(=O)(=O)NCC(c2ccc(N(C)C)cc2)c2c[nH]c3ccccc23)cc1 (stereo not drawn),-4.3%,?
CSc1ccc(Cn2nnc(C(=O)Nc3ccc(C)c(C)c3)c2N)cc1,4.6%,25.1µM*
COc1ccccc1CNc1cc(-c2cccc(NS(C)(=O)=O)c2)ncn1,-13.0%,-0.4%
CCOc1ccccc1-n1nnc(-c2nsc(NC(=O)c3ccc(C)cc3)n2)c1C,1.5%,3.5%
O=C(c1ccco1)[C@@H]1[C@@H]2C(=O)N(c3ccc(Br)cc3)C(=O)[C@@H]2C2c3ccccc3C=CN21 (stereo partly drawn),-3.7%,12.6µM*
COc1ccccc1N1CCN(S(=O)(=O)c2c(C)sc3ncn(CC(=O)Nc4ccccc4F)c(=O)c23)CC1,-0.4%,-3.7%
CCOc1ccc(C(=O)Nc2cccc(-c3cc4ccccc4oc3=O)c2)cc1[N+](=O)[O-],1.5%,?
N#Cc1ccccc1NS(=O)(=O)c1ccc(N2CCCCS2(=O)=O)cc1,0.0%,10.2%
CCOC(=O)c1ccc(-c2ccc(/C=C(\C#N)C(=O)Nc3c(C)cccc3Cl)o2)cc1,-2.0%,-1.3%
Cc1cc(C(=O)CSc2nnc(N)s2)c(C)n1CCc1ccc(Cl)cc1,-1.1%,?
O=C(Nc1ccc(Cl)c(Cl)c1)Nc1nnc(CSc2ccccc2)s1,-1.0%,10µM*
CCn1c(SCC(=O)Nc2sc3c(c2C#N)CCCC3)nnc1-c1ccncc1,-10.2%,?
Cc1ccc(-c2cc(-c3ccccc3)c(C#N)c(SCC(O)CS(=O)(=O)Cc3ccccc3)n2)cc1 (stereo not drawn),-3.4%,10µM*
CCOc1ccc(C(=O)Nc2ccc(N3CCCC3)cc2)cc1,-14.6%,7.94µM*
Cc1cc2oc3c(c(=O)c2cc1C)C(c1cccc(Br)c1)N(Cc1ccco1)C3=O (stereo not drawn),-3.1%,?
Cc1ccc(NC(=S)N(Cc2cccs2)Cc2cc3cc(C)cc(C)c3[nH]c2=O)cc1,-4.1%,25.1µM*
Cn1nc(-c2ccccc2)c(COC(=O)c2cccc(Cl)c2)c1S(=O)(=O)c1ccccc1,2.0%,25.1µM*
COc1ccc(N(CC(=O)Nc2ccc3c(c2)OCO3)S(=O)(=O)c2ccc(F)cc2)cc1,-5.2%,20µM*
O[C@@H](c1cc(-c2ccccc2)nc2c1ccc1ccccc12)C1CCCCN1 (stereo partly drawn),3.6%,-3.1%
COc1ccccc1NC(=O)c1ccc(CN2C(=O)C(C)=C(c3ccc(C)c(C)c3)S2(=O)=O)cc1,-3.8%,31.6µM*
O=C(OCc1ccccc1F)c1ccc(-c2nnn(Cc3ccccc3)n2)cc1,5.7%,22.6%
Nc1cc(OC(=O)c2ccco2)nn1S(=O)(=O)c1ccc(F)cc1,25.1µM*,20µM*
SMILES,Cruzain inh Det,Cruzain noTriton
N#CCCN/N=C(\Cc1nc2ccccc2[nH]1)c1ccccc1,-0.5%,-5.0%
Cc1ccc(OCCSCc2nnc(NC(=O)Nc3cccc(Cl)c3)s2)cc1,-1.5%,15.8µM*
Cc1noc(C)c1S(=O)(=O)N(CC(=O)NCCc1ccc(Cl)cc1)c1ccc(C(C)C)cc1,-1.4%,-2.5%
CCCOC(=O)c1ccc(-c2ccc(C=O)o2)cc1,-9.8%,-6.1%
CCN(CC)c1ccc(C(=O)OCC(=O)Nc2cc3oc4ccccc4c3cc2OC)cc1,-16.7%,12.6µM*
O=C(Nc1ccc(F)c(Cl)c1)N1CCN(C(=O)c2nsc3ccccc23)CC1,-8.2%,4.3%
CCNc1sc(C(=O)c2cccs2)c(N)c1-c1nc2ccccc2s1,2.6%,7.94µM*

# Assay outcomes as filed in PubChem.
